{
  "source": "PubChem BioAssay (NCI)",
  "note": "Compounds without any hit were thinned out: in the full panel of roughly 83,000, 20% have a hit.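 Results are percent growth after 48 hours of single-concentration exposure. 100 means growth as in untreated cells, lower positive values show inhibition; negative values down to -100 show cell death.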 Values without a mark were called inactive. Active and inactive are the calls of the source. How the source made its calls: active means growth percent below 10; inactive means the rest.",
  "data": [
    {"system": "MDA-MB-468 breast", "assay": "NCI-60 one-dose screen, 48 h (100 = growth as untreated, 0 = no growth, -100 = all killed)", "settings": "10 µM unless noted", "values": [
      {"smiles": "CCN(CC)CCCNc1nc2ccccc2c2c(=O)c3cc(Cl)ccc3sc12", "growth": "54.5%"},
      {"smiles": "Nc1nc(-c2cccc([N+](=O)[O-])c2)c(N=Nc2cccc(Cl)c2)s1", "growth": "11.5%"},
      {"smiles": "COc1cccc(C2CC(=O)Nc3cc4c(cc32)OCO4)c1OC", "note": "(stereo not given)", "growth": "73.2%"},
      {"smiles": "O=C(/C(=C/c1ccc([N+](=O)[O-])cc1)SCc1ccccc1)c1ccc(Cl)cc1", "growth": "70.4%"},
      {"smiles": "CC(C)(C)n1cc(-c2ccnc(NCCNS(=O)(=O)c3cccc4ccccc34)c2)c(-c2cccc(O)c2)n1", "growth": "46.2%"},
      {"smiles": "C=C1C(=O)O[C@H]2[C@H]1CC/C(COC(=O)NCc1c[nH]c3ccccc13)=C\\CC[C@@]1(C)O[C@@H]21", "growth": "48%"},
      {"smiles": "COc1ccc2[nH]c(C(=O)N3CCN(C(=O)OCc4ccc5c(Cl)cc(Cl)c(O)c5n4)CC3)cc2c1", "growth": "-76.5% (active)"},
      {"smiles": "COc1cc(C=C2C(=O)NC(=S)NC2=O)cc(CN2CCCC2)c1O", "growth": "110%"},
      {"smiles": "O=c1oc2ccccc2cc1-c1nn(-c2ccccc2)cc1-c1nn[nH]n1", "growth": "104%"},
      {"smiles": "CN(Cc1ccccc1)c1ccc(SC#N)cc1", "growth": "84.2%"},
      {"smiles": "Cc1nc2c(c(-c3ccccc3)n1)Cc1c(ccc3ccccc13)O2", "growth": "90.5%"},
      {"smiles": "COc1ccccc1S(=O)(=O)Nc1ccc2c3c(cc(CCC(=O)NCCCCNc4cccc5c4C(=O)N(C4CCC(=O)NC4=O)C5=O)cc13)C(=O)N2C", "note": "(stereo not given)", "growth": "-35.5% (active)"},
      {"smiles": "COC(=O)Nc1ccc2ccc3c(NC(=O)OC)ccc4ccc1c2c43", "note": "(tested in a mixture with another compound)", "growth": "40.9%"},
      {"smiles": "CC(=O)Oc1ccccc1C(=O)Nc1ccc(C(=O)/C=C/c2ccncc2)cc1", "growth": "4.04% (active)"},
      {"smiles": "c1ccc2c(c1)OC1OC2Oc2ccccc21", "growth": "97.5%"},
      {"smiles": "CC(=O)Nc1nc(C)c(C(=O)N/N=C/N2CCCCC2)s1", "growth": "101%"},
      {"smiles": "Cc1cc2c(cc1C)[n+](Cc1ccc3ccccc3n1)cn2Cc1ccc2ccccc2n1", "growth": "-35.5% (active)"},
      {"smiles": "C#CCn1cnc2c(Nc3cccc(NC(=O)C=C)c3)ncnc21", "growth": "78%"},
      {"smiles": "Cc1ccc2nc3c(cc2c1)CSc1nnc(-c2ccc[nH]c2=S)n1N3", "growth": "111%"},
      {"smiles": "O=C(NCCN1CCOCC1)OCc1ccc2c(Cl)cc(Cl)c(O)c2n1", "growth": "81.6%"},
      {"smiles": "COc1cnc2c(c1)C(=O)c1c-2n(CCCN2CCOCC2)c(=O)c2cc(Cl)ccc12", "growth": "-1.98% (active)"},
      {"smiles": "COC(=O)C1=Nc2ccc(F)cc2/C1=C/c1sc(=S)[nH]c1O", "growth": "13.4%"},
      {"smiles": "Cc1cc(N=C2C=CC(=[N+](C)C)C=C2)c(N)cc1N", "growth": "39.6%"},
      {"smiles": "COc1cc(C(C)=C(c2ccc(OCCN(C)C)cc2)c2ccc(OCCN(C)C)cc2)ccc1F", "growth": "93.3%"},
      {"smiles": "CN1C(=O)CNC(=O)[C@H](NC(=O)c2nc3ccccc3cc2O)CSSC[C@H]1C(=O)NCCCc1nc2ccccc2cc1O", "growth": "22.3%"},
      {"smiles": "CCCCCCCCn1ccc2cc(NC(=O)Cn3cc(CN4CCCC4)nn3)ccc21", "growth": "16.1%"},
      {"smiles": "CCN(CC)CCC(CNc1c(C)cnc2cc(Cl)ccc12)c1ccc(Cl)cc1", "note": "(stereo not given)", "growth": "19.3%"},
      {"smiles": "O=c1oc2c(cnc3ccccc32)cc1-c1cccc(Cl)c1", "growth": "104%"},
      {"smiles": "CN(Cc1ccccc1)Cc1ccccc1", "growth": "92.1%"},
      {"smiles": "c1cc[n+](Cc2ccnc3ccccc23)cc1", "growth": "126%"},
      {"smiles": "COc1cc(-c2csc(NC(=O)c3cc(F)cc(C(F)(F)F)c3)n2)cc(OC)c1OC", "growth": "-1.52% (active)"},
      {"smiles": "Nc1ccc(C(OC(=O)c2cc3ccccc3c(Cc3c(O)c(C(=O)OC(c4ccc(N)cc4)(c4ccc(N)cc4)c4ccc(N)cc4)cc4ccccc34)c2O)(c2ccc(N)cc2)c2ccc(N)cc2)cc1", "growth": "-23% (active)"},
      {"smiles": "COc1ccc(C(C#N)=C2C=CC(=NO)C=C2)cc1", "growth": "-7.26% (active)"},
      {"smiles": "C/C=C(/C(=O)NC(N)=O)C(C)C", "growth": "117%"},
      {"smiles": "O=[N+]([O-])c1ccc(N/N=C/c2ccccc2O)nc1", "growth": "10.3%"},
      {"smiles": "COc1ccc(C(=O)c2ccccc2CN2C(=O)c3ccccc3C2=O)cc1", "growth": "115%"},
      {"smiles": "CC(C)[C@H]1COC(=O)N1[C@@H]1C(=O)N([C@@H](CCC(=O)N2CCN(C3CCCC3)CC2)C(=O)N[C@@H]2CCCc3ccccc32)[C@@H]1/C=C/c1cccc(Cl)c1", "growth": "-11.4% (active)"},
      {"smiles": "N=C(N)c1ccc(-c2ccc(-c3cccs3)s2)cc1F", "growth": "-77.4% (active)"},
      {"smiles": "CCCCCCC(CCCC)COC(=O)c1ccc(Cl)cc1", "note": "(stereo not given)", "growth": "96.2%"},
      {"smiles": "O=[N+]([O-])c1cccc(-c2nc3sccn3c2-c2ccnc(NCCCNS(=O)(=O)c3ccc(Br)cc3)n2)c1", "growth": "29.2%"}
    ]}
  ]
}
